Assay outcomes from PubChem.
WRN helicase inh: WRN helicase (human) inhibition. Potency, µM (highest dose often 114 µM), for the others: at the top dose activity change, negative = inhibition, actives largely listed as inhibitors. hit rate 0.46% among 360,000. WRN helicase unwinding, fluorescent forked duplex, kinetic. Q14191; note: % is set by controls: 0 for no effect and ±100 for the full control effect; nearly all actives have a fitted effect of over 55% in size
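WRN at 20 nM final was preincubated with compound for 15 min at room temperature; reaction started with 100 nM forked duplex oligonucleotide carrying fluorophore and quencher plus 2 mM ATP (final). Unwinding followed kinetically by red fluorescence (ex 525/em 598 nm).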
POLK inh: blocks human DNA polymerase kappa activity; Q9UBT6; purified Pol kappa, fluorescent DNA synthesis assay, 10 min; Potency, µM (highest dose often 107 µM), for the others: top-dose activity, negative = inhibition, usual class: inhibitors; hit rate 0.53% among 400,000; note: % is set by controls: 0 for no effect and ±100 for the full control effect
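First, compounds were pin-transferred onto 10 nM Pol kappa. After 15 min at room temperature, substrate was added to 50 nM final. Fluorescence was then measured kinetically at 0 and 10 min.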
FEN1 inh-1: inhibitors of human flap endonuclease 1 | P39748 | Recombinant FEN1 flap cleavage, fluorescence, 15 min | Potency, µM (top dose mostly 114 µM), inactives show at the highest dose activity change, negative = inhibition, actives largely listed as inhibitors | hit rate 0.35% among 390,000; note: % is set by controls: 0 for no effect and ±100 for the full control effect; nearly all actives have a fitted effect of over 65% in size
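Potency values derive from four-parameter Hill fits of normalized qHTS data. The reaction used 10 nM FEN1 preincubated 15 min at room temperature with compound, then 50 nM DNA substrate, read at 0 and 15 min.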
POLI inh: inhibitors of human DNA polymerase iota; Pol iota fluorescent replication assay, 10 min; Potency, µM (top dose mostly 115 µM), without a hit: top-dose activity, negative = inhibition, most hits filed as inhibitors; hit rate 1% among 390,000; AID 588590
Target sequence (Q9UNA4 whole entry, looked up): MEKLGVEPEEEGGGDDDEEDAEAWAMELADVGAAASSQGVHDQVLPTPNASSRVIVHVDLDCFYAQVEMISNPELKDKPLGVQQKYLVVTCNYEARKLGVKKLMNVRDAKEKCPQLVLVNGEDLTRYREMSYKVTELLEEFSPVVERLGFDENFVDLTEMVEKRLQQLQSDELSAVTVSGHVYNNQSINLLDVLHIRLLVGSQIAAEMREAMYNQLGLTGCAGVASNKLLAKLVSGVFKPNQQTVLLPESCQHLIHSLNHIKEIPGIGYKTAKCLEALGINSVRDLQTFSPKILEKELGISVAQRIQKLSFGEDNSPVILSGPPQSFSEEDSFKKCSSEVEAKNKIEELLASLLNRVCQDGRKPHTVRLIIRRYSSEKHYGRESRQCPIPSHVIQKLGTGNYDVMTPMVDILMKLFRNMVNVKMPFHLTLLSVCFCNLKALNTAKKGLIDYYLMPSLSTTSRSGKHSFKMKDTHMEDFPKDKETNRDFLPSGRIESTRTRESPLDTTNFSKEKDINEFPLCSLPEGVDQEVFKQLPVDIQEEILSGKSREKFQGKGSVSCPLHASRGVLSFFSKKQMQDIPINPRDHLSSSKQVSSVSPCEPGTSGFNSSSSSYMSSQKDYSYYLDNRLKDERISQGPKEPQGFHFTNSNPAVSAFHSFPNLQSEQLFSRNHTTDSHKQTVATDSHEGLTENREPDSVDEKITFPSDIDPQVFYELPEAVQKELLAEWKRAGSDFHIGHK
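Fluorescent replication assay read twice, at 0 min and 10 min after adding 50 nM (final) substrate. Enzyme (10 nM) and compounds were first incubated 15 min at room temperature; enzyme-free buffer wells were negative controls.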
POLH inh: inhibitors of human DNA polymerase eta; Q9Y253; recombinant Pol eta, fluorescent DNA replication assay; hit rate 1.2% among 390,000; AID 588591; Potency, µM (doses to about 114 µM), without a hit: top-dose activity change, negative = inhibition, usual class: inhibitors; note: % is set by controls: 0 for no effect and ±100 for the full control effect
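Fluorescent replication assay: 50 nM final substrate added after a 15 min room-temperature compound preincubation with 10 nM enzyme. Signal taken at 0 min and again at 10 min.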
Pol beta inh: inhibitors of human DNA polymerase beta | AID 485314 | hit rate 1.3% among 340,000 | Pol beta primer extension/strand displacement, fluorescence kinetic | Potency, µM (series often up to 114 µM), without a hit: at the highest dose activity change, negative = inhibition, actives largely listed as inhibitors | P06746; note: % is set by controls: 0 for no effect and ±100 for the full control effect
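Kinetic readout of DNA synthesis with strand displacement by Pol beta. Compound and 10 nM enzyme sit 15 min at room temperature; 50 nM substrate starts the reaction, read immediately and at 10 min.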
FEN1 inh-2: FEN1 inhibition, cherry-pick retest; hit rate 79% among 880; Potency, µM, actives largely listed as inhibitors; shares compounds with FEN1 inh-1; FEN1 flap cleavage, TAMRA/BHQ2 fluorogenic DNA substrate; note: nearly all actives have a fitted effect of over 60% in size
The depositor's hits bear a star; ? = inconclusive; nt = no result given; [ ] = dose if it differs, or a comment. A selection: hits, their analogues and other compounds. The true share with any hit is near 2.4%. Calls come from the whole dose curve; as a rule, active = well fitted curve in the direction sought with a large enough effect; inconclusive = small, poorly fitted or top-dose-only effect, or another doubt; inactive = no such curve, though single readings can be large; an effect the other way counts as inactive or inconclusive. Potency is the fitted concentration of half-maximal effect.

SMILES	WRN helicase inh	POLK inh	FEN1 inh-1	POLI inh	POLH inh	Pol beta inh	FEN1 inh-2
Cc1ccc(Cl)cc1-n1c(=O)c2sc3ccccc3c2n(Cc2ccccc2)c1=O	nt	0%	19%	76%	-21%	2%	nt
CCCCC1C(=O)N(c2ccccc2)N(c2ccccc2)C1=O	9%	1%[60.1 µM]	0%	?	-19%	-1%	nt
O=C1c2ccccc2NC(c2ccccc2OCc2ccccc2)N1Cc1ccco1 (configuration not stated)	nt	-2%	?	-5%	nt	nt	nt
CCN1CCCC1CNC(=O)c1ccc2c(c1)NC(=O)/C(=C\c1ccc(OC)c(OC)c1)S2 (configuration not stated)	?	-13%	?	-11%	?	?	38*
Cc1cccc(-c2nnn3c2nc(NCc2ccc4c(c2)OCO4)c2ccccc23)c1	nt	-4%	1%	30%	-18%	8%	nt
COc1ccc2c(c1)c(/C=C/c1cc[n+](C)cc1)cn2C	-36%	-19%	?	?	-15%	89µM*	43*
CC(C)(C)C1CCc2c(sc(NC(=O)c3ccc(Cl)cc3)c2C(=O)NCc2ccco2)C1 (configuration not stated)	nt	9%	-1%	3%	-10%	2%	nt
CSc1nc2[nH]c(=O)n(O)c(=O)c2n1Cc1ccccc1	6%[11.6 µM]	-14%	-105%	36%	?	nt	0.021*
CNC(=O)c1cc(NC(=O)N(CCC#N)CCN(C(=O)NC(Cc2ccccc2)C(=O)NC(CC(C)C)C(=O)NC)c2ccccc2)ccc1OC (configuration not stated)	2%	0%	-1%	12%	-14%	nt	nt
Cc1cccc(NC(=O)CN2C(=O)S/C(=C\c3ccc(-c4cccc(C(=O)O)c4C)o3)C2=O)c1	-10%	-17%	40µM*	?	35µM*	7%	67*
CCCCn1c(SCc2ccc(C(=O)OC)o2)nc2cc(S(N)(=O)=O)ccc21	-11%[57.1 µM]	-5%	-15%	4%	-5%	0%	nt
CCOc1ccc2c(C)nc(NC3=NC(C)(C)C=C(C)N3)nc2c1	95%	7%	45µM*	4%	5%	-1%	27*
Cc1ccc(-c2nn3c(C)nnc3s2)cc1NC(=O)c1ccc(Br)o1	-1%	12%	1%	-22%	-6%	-1%	nt
Cc1cc(C)cc(N=Cc2ccc([N+](=O)[O-])s2)c1	-2%[11.6 µM]	-19%	?	79µM*	32µM*	?	5.4*
CCc1ccc(CNC(=O)Cn2nc(C)n3c(cc4cc(C)ccc43)c2=O)cc1	nt	-21%	-5%	18%	-1%	2%	nt
Cc1cc(C)nc(NC(=O)CSc2nn(-c3ccccc3)c(=S)s2)n1	?	1%	?	?	10%	40µM*	?
COc1ccc(Cn2c(-c3ccco3)nc3c(c(=O)c4ccccc4n3C)c2=O)cc1	-1%[11.6 µM]	-6%	22µM*	-25%	-13%	?	30*
CCOC(=O)CSc1nc2cc(OC)c(OC)cc2cc1C#N	nt	-11%	-8%	21%	nt	nt	nt
CN1CCN(c2cccc(Nc3nn4c(=O)c5ccccc5nc4s3)c2)CC1	nt	nt	nt	nt	nt	nt	43*
O=C1C2C3C=CC(CC3)C2C(=O)N1/N=C/c1ccc(O)cc1 (configuration not stated)	1%	-2%	-3%	4%	4%	22%	nt
COc1ccc(CNC(=O)COC(=O)C(CCSC)NC(=O)c2ccco2)cc1OC (configuration not stated)	13%	9%	-3%	35%	-1%	nt	nt
CN(C(=O)CSc1cn(CC(=O)N2CCCCCC2)c2ccccc12)c1ccccc1	nt	-35%	16%	?	-19%	-1%	nt
CC(=O)Nc1cccc(-c2ccnc3c2CC(C(=O)NCCN(C)C)O3)c1 (configuration not stated)	0%	nt	nt	nt	nt	nt	nt
O=C(CS(=O)(=O)c1nc(-c2ccc(Cl)cc2)cn1-c1ccccc1)Nc1cccc(Cl)c1	nt	-17%	-1%	?	-15%	4%	nt
C=CCSC1=N/C(=C\c2sccc2C)C(=O)S1	-3%	-11%	-18%	9%	-11%	-2%	nt
SMILES	WRN helicase inh	POLK inh	FEN1 inh-1	POLI inh	POLH inh	Pol beta inh	FEN1 inh-2
Cc1c2c(cc3c1[nH]c1ccccc13)C=NCC2	14%[11.6 µM]	9%	50µM*	34%	-24%	nt	38*
CCN(CC)c1ccc(/C=C/c2cccc[n+]2C)c(OC)c1	79µM*	-33%	?	43%	-27%	50µM*	27*
COc1cc([C@H]2OC[C@H]3[C@@H]2CO[C@H]3c2ccc(O)c(OC)c2)ccc1O	-1%	-5%	-18%	30%	-15%	nt	nt
CCOc1ccc2nc(NC3=NC(c4ccc(OC)cc4)CC(=O)N3)nc(C)c2c1 (configuration not stated)	50µM*	-12%	79µM*	14%	-24%	33%	76*
CCn1nc(C)c2c(-c3ccccc3)cc(=O)n(C(C)C(=O)NCc3cccc(OC)c3)c21 (configuration not stated)	nt	0%	-21%	0%	-5%	1%	nt
NC(=O)N=Nc1c2[nH]c3ccccc3nc-2c2ccccc12	-11%[11.6 µM]	-10%	10µM*	?	?	-51%	3.4*
CCOc1ccc2nc(NC3=NC(C)(C)C=C(C)N3)nc(C)c2c1	86%	7%	40µM*	13%	-6%	27%	17*
COc1ccc(Nc2cc(C)nc3c(C)c(C)ccc23)cc1	nt	-3%[60.1 µM]	?	-19%	-15%	-27%	nt
COC(=O)c1ccc(NC(=O)Cn2c(=O)nc(-c3ccccc3)c3ccccc32)cc1	nt	-1%[60.1 µM]	-3%	-3%	-12%	1%	nt
C=Cc1ccc(Cn2c(C(=O)O)c(CNCc3ccc(F)cc3)c3ccc(C)cc32)cc1	nt	-5%	0%	20%	-19%	1%	nt
COc1ccc(S(=O)(=O)N2CCN(C(=O)c3ccc([N+](=O)[O-])o3)CC2)cc1	-5%[11.6 µM]	-18%	0%	?	?	?	76*
CCN(CC)CCCNc1nc2ccccc2c2nc(-c3ccncc3)nn12	-2%[11.6 µM]	?	45µM*	?	20%	35µM*	21*
COc1ccc2c(C)cc(SCC(=O)Nc3cc(C(N)=O)cc(C(N)=O)c3)nc2c1	-6%[11.6 µM]	-15%	?	35µM*	50µM*	25µM*	?
CN1CCC[C@H]1CCNc1ccc2c(=O)c3ccccc3n(C)c2c1	?	?	56µM*	28µM*	?	nt	43*
CSCCNC(=O)C1(C)CCN1C(=O)c1sccc1C (configuration not stated)	-1%[57.1 µM]	nt	nt	nt	nt	nt	nt
CCOC(=O)C1=C(CS(=O)(=O)c2ccc(F)cc2)NC(=O)NC1c1cc(OC)c(O)c(OC)c1 (configuration not stated)	5%	4%	-1%	11%	1%	12%	nt
CC[n+]1ccc(/C=C/c2ccc(N(C)C)cc2)c2ccccc21	45µM*	?	40µM*	-29%	?	45µM*	48*
